Source: PubChem BioAssay (NCATS)
Inconclusive results are not listed. Activity calls are given as the source filed them. Calls follow the shape of the dose curve; as a rule, active = well fitted activation curve with a large enough effect; inconclusive = small, poorly fitted or top-dose-only effect; inactive = no such curve, though single readings can be large or run the other way.

These compounds were tested against Rap guanine nucleotide exchange factor 4 (Homo sapiens) (UniProt Q8WZA2) (assay: Confirmatory qHTS for agonist of cAMP-regulated guanine nucleotide exchange factor 4 (EPAC2) (AID 1645884;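 also: nucleotide exchange releases bodipy-GDP from Rap1 and this lowers its fluorescence; nearly all actives have a fitted effect of over 65% in size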)). Details: EPAC2 GEF activity, Rap1B-BODIPY-GDP fluorescence; series mostly up to 154 µM; activation: at the top concentration.
% is scaled to controls: 0 for no effect and ±100 for the full control effect.

Chain of Rap guanine nucleotide exchange factor 4 (Homo sapiens) (Q8WZA2 whole entry, looked up): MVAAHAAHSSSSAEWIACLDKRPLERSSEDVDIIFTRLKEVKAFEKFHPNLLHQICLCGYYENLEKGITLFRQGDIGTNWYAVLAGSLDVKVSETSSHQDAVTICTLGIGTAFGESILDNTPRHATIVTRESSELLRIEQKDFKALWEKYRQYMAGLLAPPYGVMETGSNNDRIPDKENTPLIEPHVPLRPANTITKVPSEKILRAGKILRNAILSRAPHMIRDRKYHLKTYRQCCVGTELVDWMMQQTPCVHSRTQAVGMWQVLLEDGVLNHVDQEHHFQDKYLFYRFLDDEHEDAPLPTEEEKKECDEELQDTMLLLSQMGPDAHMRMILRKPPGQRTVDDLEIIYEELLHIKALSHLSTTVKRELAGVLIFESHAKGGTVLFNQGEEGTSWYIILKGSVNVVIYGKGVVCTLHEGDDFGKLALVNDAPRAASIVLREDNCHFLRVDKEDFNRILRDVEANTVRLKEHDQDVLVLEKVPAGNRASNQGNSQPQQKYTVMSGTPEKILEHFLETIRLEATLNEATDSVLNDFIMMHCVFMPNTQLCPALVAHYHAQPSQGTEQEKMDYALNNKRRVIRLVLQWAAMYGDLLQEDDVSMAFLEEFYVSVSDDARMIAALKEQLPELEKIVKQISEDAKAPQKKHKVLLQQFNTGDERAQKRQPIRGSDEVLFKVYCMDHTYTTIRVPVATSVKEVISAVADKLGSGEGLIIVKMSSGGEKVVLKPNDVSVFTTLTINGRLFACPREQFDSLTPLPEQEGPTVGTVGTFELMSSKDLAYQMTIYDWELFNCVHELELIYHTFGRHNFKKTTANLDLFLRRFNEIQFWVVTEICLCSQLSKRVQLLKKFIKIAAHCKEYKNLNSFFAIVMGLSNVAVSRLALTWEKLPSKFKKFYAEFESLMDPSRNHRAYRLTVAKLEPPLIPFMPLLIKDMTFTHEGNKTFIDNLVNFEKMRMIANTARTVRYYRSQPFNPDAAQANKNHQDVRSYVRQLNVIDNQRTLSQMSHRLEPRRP

activation, inactive:
Cc1ccccc1C(=O)Nc1sc2c(c1C(=O)N1CCCCC1)CCC(C)C2 (configuration not stated) -13.1% [at 83.8 µM, percent relative to cAMP agonist control]
CC1=C(C(=O)Nc2ccccc2)C(c2ccc(Cl)cc2)n2c(s/c(=C/c3cccc(OCC(=O)O)c3)c2=O)=N1 (configuration not stated) 3.83% [at 17.1 µM, percent relative to cAMP agonist control]
COc1ccc2c(c1)Cc1sc(NC(=O)c3ccccc3C)nc1-2 -3.82% [at 83.8 µM, percent relative to cAMP agonist control]
COc1cccc(C(=O)Nc2nnc(-c3ccccc3)s2)c1OC -5.93%
O=C(N/N=C/c1ccc(O)c(O)c1)c1ccc(CSc2cccc3cccnc23)cc1 14.6% [at 17.1 µM, percent relative to cAMP agonist control]
COc1ccc(N(CC(=O)NC2CCCCCCC2)S(=O)(=O)c2c(C)nn(C)c2C)cc1 -12.2%
CC(NS(=O)(=O)OCC(Cl)(Cl)Cl)c1ccc(Br)cc1 (configuration not stated) 12.5%
